Shown are actives, neighbours in structure and some others; about 11% of the full set was active somewhere.
ALDH1A1 inh = blocks purified human ALDH1A1 activity | Purified ALDH1A1, NADH fluorescence, propionaldehyde substrate | 220,000 compounds, 7.3% hits | Potency, µM (highest dose often 75.3 µM), inactives show at the highest dose activity, negative = inhibition, usual class: inhibitors | P00352; active means well fitted inhibition curve with a large enough effect, not every such curve was filed as active; inconclusive means small, poorly fitted or top-dose-only effect, or another doubt; inactive means no such curve, though single readings can be large or run the other way;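 further: potency means the concentration at half of the fitted maximal effect; plate controls were no enzyme wells and a reference inhibitor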
HTT aggregate = mutant huntingtin aggregation inhibition; PC12 HttQ103-GFP aggregates, Acumen cytometry, 40 h; Potency, µM (top dose mostly 46.1 µM), inactives show at the top dose activity change, negative = inhibition, hits mostly inhibitors; 220,000 compounds, 1.1% hits; further: potency means the concentration at half of the fitted maximal effect; on the % scale 0 is the no-effect control and ±100 the full control effect; nearly all actives have a fitted effect of over 60% in size
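Steps: seed 1500 PC12 HTTQ103-GFP cells/well; add tebufenozide, 100 nM final; add compound titration; add ATPLite reagent; quantify GFP aggregates by laser scanning cytometry.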
HTT ATP protect = protects HTT-Q103 PC12 cells, measured by ATP | PC12 HTT-Q103 induced, cytoprotection, ATP luminescence, 40 h | Potency, µM (doses to about 56.4 µM), for inactives: cytoprotection (ATP increase), actives largely listed as activators | 230,000 compounds, 0.14% hits | AID 1471; further: potency means the concentration at half of the fitted maximal effect; % of control where 0% means no effect; nearly all actives have a fitted effect of over 45% in size
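Huntington model: PC12 line, ecdysone-inducible HTTQ103 exon1–GFP, tebufenozide 100 nM. Test articles in a dose series. Endpoint luminescence from cellular ATP.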
PNC assembly inh = inhibitors of perinucleolar compartment assembly; PC3M PTB-GFP, PNC prevalence imaging, 16 h; stronger effect = lower value; 140,000 compounds, 3.1% hits; AID 2417; activity change (PNC), negative = inhibition, % at 10 µM;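 active means readout at or below -70, meaning at least 70% loss of cells showing the perinucleolar compartment, a nuclear body marking cancer cells; inconclusive means readout between -30 and a set limit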;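 further: plate controls were DMSO wells for no effect and camptothecin positive control wells for full effect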
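Read-out is percentage of cells bearing a perinucleolar compartment, from automated 20x imaging of fixed, Hoechst-stained PC3M PTB-GFP cells. Cells were seeded 4 h, then exposed 16 h to compound (23 nl of library stock) in duplicate plates.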
CBFb-RUNX1 inh = inhibitors of human CBF-beta and RUNX1 interaction; Q01196+Q13951; AlphaScreen CBFb-His/RUNX1-biotin binding, biochemical; 230,000 tested, under 10 active; Potency, µM (highest dose often 59.8 µM), for inactives: at the top dose activity, negative = inhibition, usual class: inhibitors; further: % of control where 0% means no effect
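Compounds were screened at multiple concentrations against a preformed CBF-beta(His)/RUNX1(biotin) complex (30 nM of each) for 15 min at room temperature, followed by 90 min with nickel and streptavidin beads and AlphaScreen reading.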
HPGD block = inhibitors of human 15-hydroxyprostaglandin dehydrogenase (HPGD) | P15428 | purified HPGD, NADH fluorescence kinetic, PGE2 substrate | Potency, µM, inactives show at the top dose activity change, negative = inhibition, hits mostly inhibitors | 150,000 compounds, 4.3% hits | AID 894; active means well fitted inhibition curve with a large enough effect, not every such curve was filed as active; inconclusive means small, poorly fitted or top-dose-only effect, or another doubt; inactive means no such curve, though single readings can be large or run the other way; further: potency means the concentration at half of the fitted maximal effect; on the % scale 0 is the no-effect control and ±100 the full control effect
Target sequence (P15428 whole entry, looked up): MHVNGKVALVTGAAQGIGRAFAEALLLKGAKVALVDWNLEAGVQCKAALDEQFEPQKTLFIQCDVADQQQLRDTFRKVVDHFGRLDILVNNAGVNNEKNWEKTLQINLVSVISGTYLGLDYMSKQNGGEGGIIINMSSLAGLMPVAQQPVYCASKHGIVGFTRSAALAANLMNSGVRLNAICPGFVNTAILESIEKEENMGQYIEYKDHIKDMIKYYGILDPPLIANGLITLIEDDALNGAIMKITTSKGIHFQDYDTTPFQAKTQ
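20 nM HPGD preincubated 15 min at room temperature with compound in 50 mM Tris-HCl pH 8, 0.01% Tween 20. Started with 1 mM NAD+ and 30 uM prostaglandin E2; NADH fluorescence (360/450 nm) read 5 times over 30-s intervals, last minus first.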
* hit, by the source's call; [ ] = remark or other dose. Unless noted, the call rests on the fitted dose curve; in most records, active means well fitted curve in the direction sought with a large enough effect; inconclusive means small, poorly fitted or top-dose-only effect, or another doubt; inactive means no such curve, though single readings can be large; an effect the other way counts as inactive or inconclusive.

For Cc1ccc(C2C(C=Nc3c(C)n(C)n(-c4ccccc4)c3=O)=C(c3ccccc3)Oc3ccccc32)cc1 (centres undefined) the results were ALDH1A1 inh 8%, HTT aggregate 22µM*, HTT ATP protect -38%, PNC assembly inh inconclusive, CBFb-RUNX1 inh -25% and HPGD block -7%.
c1ccc(Cc2nnc3sc(-c4ccccn4)nn23)cc1 was read as ALDH1A1 inh 14µM*, HTT aggregate -5%, HTT ATP protect 11%, PNC assembly inh inconclusive, CBFb-RUNX1 inh 7% and HPGD block inconclusive.
For CC1(C)CCCN(C(=O)c2ccc3c(c2NCCO)C(=O)c2ccccc2C3=O)C1 the results were ALDH1A1 inh inconclusive, HTT aggregate inconclusive, PNC assembly inh 17, CBFb-RUNX1 inh 2% and HPGD block 16µM*.
Screening CN(C)S(=O)(=O)c1cccc(NC(=S)N2CCc3ccccc32)c1 returned ALDH1A1 inh 18µM*, HTT aggregate inconclusive, HTT ATP protect -5% and CBFb-RUNX1 inh -11%.
For COC(=O)CC1C(=O)NCCN1C(=O)CSc1nnc(Nc2ccc(C)cc2)s1 (centres undefined) the results were ALDH1A1 inh -4%, HTT aggregate 5%[9.22 µM], HTT ATP protect -10%, PNC assembly inh -28, CBFb-RUNX1 inh 2% and HPGD block -11%.
CC(C)(C)Cc1nc(-c2ccc(Cl)cc2)no1 was read as ALDH1A1 inh 7%, HTT aggregate -1%, HTT ATP protect -3%, PNC assembly inh -8, CBFb-RUNX1 inh 2% and HPGD block -4%.
Screening O=C(Cn1cnc2c(oc3ccccc32)c1=O)NCc1ccccc1 returned ALDH1A1 inh 6%, HTT aggregate 6%, HTT ATP protect 22%[10 µM], PNC assembly inh 2, CBFb-RUNX1 inh 3% and HPGD block -4%.
Cc1nc2ncnn2c(N2CCCC(C(=O)Nc3ccc4c(c3)CCC4)C2)c1C (centres undefined) was read as ALDH1A1 inh inconclusive, HTT aggregate 10µM*, HTT ATP protect -2%[10 µM], PNC assembly inh -11, CBFb-RUNX1 inh 6% and HPGD block 28µM*.
`Cc1ccc(NC(=S)Nc2cccc3cnccc23)cc1C` gave ALDH1A1 inh 2.5µM*, HTT aggregate 3%, HTT ATP protect 19%[10 µM] and CBFb-RUNX1 inh -5%.
CC(C)CN(CC(C)C)CC(O)COc1ccc([N+](=O)[O-])cc1 (centres undefined) was read as ALDH1A1 inh -1%, HTT aggregate -15%, HTT ATP protect -3%[10 µM], PNC assembly inh -1, CBFb-RUNX1 inh 1% and HPGD block -16%.
`COC(=O)c1ccccc1NC(=O)CN1CCC(n2nnc3cc(C(F)(F)F)ccc32)CC1` gave ALDH1A1 inh 6%, HTT aggregate -8%, HTT ATP protect -12%, PNC assembly inh inconclusive, CBFb-RUNX1 inh 2% and HPGD block -13%.
`Cc1ccc(COn2c(-c3ccc(Cl)cc3Cl)nc3ncccc32)cc1` gave ALDH1A1 inh 18µM*, HTT aggregate -12%, HTT ATP protect 2%, PNC assembly inh 4, CBFb-RUNX1 inh -6% and HPGD block 7%.
Screening COc1ccc2cccc(N3CCN(CCNC(=O)c4ccc(F)cc4)CC3)c2c1 returned ALDH1A1 inh inconclusive, HTT ATP protect -56%, CBFb-RUNX1 inh 1%[21.7 µM] and HPGD block inconclusive.
Screening COc1ccc(OC)c(-n2c(CNC3CCN(Cc4ccccc4)CC3)nc3ccccc3c2=O)c1 returned ALDH1A1 inh 4%, HTT aggregate 14%[9.22 µM], HTT ATP protect 29%, PNC assembly inh 0, CBFb-RUNX1 inh 1% and HPGD block 0%.
`Nc1ccc(Oc2ccc3c(c2)C(=O)N(CC2CCCO2)C3=O)cc1` (centres undefined) gave ALDH1A1 inh 28µM*, HTT aggregate -5%[9.22 µM], HTT ATP protect 2%[10 µM] and CBFb-RUNX1 inh 9%.
`c1nc(NC2CCNCC2)c2cc(-c3ccoc3)ccc2n1` gave ALDH1A1 inh inconclusive and HTT ATP protect 1%.
`Cc1c(Cl)c(C(=O)NC2CCCC2)nn1C` gave ALDH1A1 inh 0%, HTT aggregate -27%, HTT ATP protect -14%[10 µM], PNC assembly inh 17, CBFb-RUNX1 inh 15% and HPGD block 35µM*.
For CN1CCN(c2ncc3nc(-c4ccc(Cl)cc4)c(=O)n(CCC#N)c3n2)CC1 the results were ALDH1A1 inh inconclusive, HTT ATP protect -5% and HPGD block inconclusive.
`CCOC(=O)c1cccc(NC(=O)CNS(=O)(=O)c2cccs2)c1` gave ALDH1A1 inh -5%, HTT aggregate -11%, HTT ATP protect -16%[10 µM], PNC assembly inh -100*, CBFb-RUNX1 inh 4% and HPGD block -10%.
Screening Cc1c[nH]c(=O)n(CCCN2CCN(c3ccccc3OCC(F)(F)F)CC2)c1=O returned ALDH1A1 inh 4%, HTT ATP protect 8%, CBFb-RUNX1 inh 0%[21.7 µM] and HPGD block -2%.
For CC(C)CNC(=O)COC(=O)c1c2c(nc3ccccc13)/C(=C/c1cccs1)CC2 the results were ALDH1A1 inh -4%, HTT aggregate 5.6µM*, HTT ATP protect -19%[10 µM], PNC assembly inh inconclusive and CBFb-RUNX1 inh inconclusive.
C=C(Br)CN(C)CC(=C)Br was read as ALDH1A1 inh -3%[13.5 µM], HTT ATP protect -10%[10 µM] and HPGD block -1%.
`COc1cccc2cc(C(=O)NCCC3=CCCCC3)c(=O)oc12` gave ALDH1A1 inh 10µM*, HTT aggregate -13%, HTT ATP protect -5% and CBFb-RUNX1 inh -5%.
Screening CC(=O)Nc1ccc(NC(=O)C(Cc2ccccc2)NC(=O)C2CCCCC2)cc1 (centres undefined) returned ALDH1A1 inh -2%, HTT aggregate 29%, HTT ATP protect 5%[10 µM], PNC assembly inh -119*, CBFb-RUNX1 inh 4% and HPGD block -2%.
Screening CCOc1ccc(-n2c(SCC(=O)NCc3ccco3)nc3c(c2=O)SCC3)cc1 returned ALDH1A1 inh 14µM*, HTT aggregate 0%, HTT ATP protect inconclusive, PNC assembly inh inconclusive, CBFb-RUNX1 inh -6% and HPGD block -20%.
`CSCC[C@H](NC(=O)[C@H](CC(C)C)NC(=O)CNC(=O)[C@H](Cc1ccccc1)N(C)C(=O)[C@H](Cc1ccccc1)NC(=O)[C@H](CC(=O)O)NC(=O)[C@@H](N)CC(=O)O)C(N)=O` gave CBFb-RUNX1 inh 4%.
`O=C(Nc1nc(-c2ccccc2)cs1)c1ccc2c(=O)n3c(nc2c1)CCCCC3` gave ALDH1A1 inh 28µM*, HTT aggregate inconclusive, HTT ATP protect 1%[10 µM], PNC assembly inh -3 and CBFb-RUNX1 inh -4%.

Assay outcomes from PubChem BioAssay.
